# According to PubChem BioAssay AID720555 (National Center for Advancing Translational Sciences (NCATS), 2013):
# Inconclusive results are not listed. Active and inactive are the calls of the source. Calls come from the whole dose curve; as a rule, active = well fitted inhibition curve with a large enough effect; inconclusive = small, poorly fitted or top-dose-only effect; inactive = no such curve, though single readings can be large or run the other way.
# Target: RecQ-like DNA helicase BLM (Homo sapiens) (UniProt P54132)
# Test: qHTS for Inhibitors of Bloom's syndrome helicase (BLM): Helicase DNA unwinding fluorescent orthogonal confirmatory assay for SAR
# Conditions: fluorescence, orthogonal confirmation
# Description: Human RecQ DNA helicases participate in maintenance of genome stability and DNA repair. While other types of helicases have been explored as targets for drug development, members of the RecQ family have remained less well characterized. Mutations of the Bloom helicase gene have been associated with the rare human genetic disease called Bloom syndrome. […] Moreover, identified inhibitors can be used in cells and animal models to examine the consequences of inhibition on the survival of cancer cells where it has been shown that BLM plays an important role.
# A fluorescence-based, biochemical assay in 1536 well format was developed to evaluate inhibition of BLM DNA unwinding activity. This assay was used to screen the MLPCN library. The resulting compounds were subjected to orthogonal and secondary biochemical assays to triage the initial hits, to classify compounds based on mode of action and to derive structure activity relationships (SARs) of candidate effectors. The data herein is the result of the Helicase DNA unwinding fluorescent orthogonal confirmatory assay. This fluorescent-based assay employs a purified BLM enzyme and utilizes gel electrophoresis to monitor the helicase-mediated unwinding of a fluorescently-labeled DNA substrate. For this assay decrease in the single-stranded DNA product band on the gel = inhibition of the BLM helicase activity. Inhibition is the desired outcome for this assay.
# NIH Chemical Genomics Center [NCGC]
# NIH Molecular Libraries Probe Centers Network [MLPCN]
# Assay Submitter (PI): Opher Gileadi, Structural Genomics Consortium, University of Oxford, UK
# Unwinding assay for the BLM helicase was carried out in a reaction buffer containing 50 mM Tris-HCl pH 7.5, 50mM NaCl, 2mM MgCl2, 2mM ATP, 1mM DTT, and 0.1 mg/ml BSA. Optimal substrate and enzyme concentrations as well as reaction times were determined experimentally. All reactions were performed at room temperature and terminated by the addition of loading buffer containing 20mM EDTA and 2.5% bromophenol blue. […] Substrate and product bands were quantified using ImageJ. […]
# RecQ-like DNA helicase BLM (Homo sapiens), sequence (P54132 whole entry, looked up): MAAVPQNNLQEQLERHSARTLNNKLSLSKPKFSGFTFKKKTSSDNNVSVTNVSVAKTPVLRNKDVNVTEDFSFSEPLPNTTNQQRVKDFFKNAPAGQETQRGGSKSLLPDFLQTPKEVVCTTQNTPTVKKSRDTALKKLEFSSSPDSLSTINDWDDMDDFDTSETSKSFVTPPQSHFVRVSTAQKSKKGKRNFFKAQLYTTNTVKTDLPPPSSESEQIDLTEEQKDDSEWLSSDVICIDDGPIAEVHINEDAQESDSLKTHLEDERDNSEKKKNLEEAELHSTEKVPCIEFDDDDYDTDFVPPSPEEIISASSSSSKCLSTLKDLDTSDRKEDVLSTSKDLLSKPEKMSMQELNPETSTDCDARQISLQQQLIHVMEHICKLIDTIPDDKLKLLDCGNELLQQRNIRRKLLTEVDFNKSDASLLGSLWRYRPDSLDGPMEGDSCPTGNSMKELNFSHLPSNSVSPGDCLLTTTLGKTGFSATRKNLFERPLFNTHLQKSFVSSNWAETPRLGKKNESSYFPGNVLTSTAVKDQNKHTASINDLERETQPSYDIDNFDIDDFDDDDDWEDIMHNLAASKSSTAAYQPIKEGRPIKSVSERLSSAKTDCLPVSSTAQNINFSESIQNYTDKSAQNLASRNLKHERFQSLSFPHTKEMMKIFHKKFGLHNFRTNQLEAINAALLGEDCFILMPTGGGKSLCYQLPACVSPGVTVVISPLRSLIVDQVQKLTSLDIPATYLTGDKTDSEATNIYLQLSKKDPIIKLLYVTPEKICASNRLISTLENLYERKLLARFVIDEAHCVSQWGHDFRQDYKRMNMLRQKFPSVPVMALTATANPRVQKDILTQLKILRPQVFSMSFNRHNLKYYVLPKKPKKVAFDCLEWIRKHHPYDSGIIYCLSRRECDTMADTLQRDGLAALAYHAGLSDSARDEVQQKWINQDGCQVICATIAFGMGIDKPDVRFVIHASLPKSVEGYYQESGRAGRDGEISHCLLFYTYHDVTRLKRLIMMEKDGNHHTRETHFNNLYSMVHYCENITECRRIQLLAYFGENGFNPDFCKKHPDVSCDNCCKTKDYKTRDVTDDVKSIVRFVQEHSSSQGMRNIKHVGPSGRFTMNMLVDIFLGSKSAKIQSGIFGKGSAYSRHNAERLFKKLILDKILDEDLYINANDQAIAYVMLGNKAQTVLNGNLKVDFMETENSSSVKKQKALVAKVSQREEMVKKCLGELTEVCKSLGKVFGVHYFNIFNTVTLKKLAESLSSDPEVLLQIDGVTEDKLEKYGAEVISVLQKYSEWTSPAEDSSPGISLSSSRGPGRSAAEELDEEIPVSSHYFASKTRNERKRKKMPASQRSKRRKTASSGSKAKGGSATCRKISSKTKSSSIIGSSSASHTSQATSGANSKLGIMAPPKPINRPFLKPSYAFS
row,Compound,Potency
1,N#Cc1ccc(NC(=O)Nc2nnc(-c3ccncc3)s2)cc1Br,1.12 µM (active)
2,N#Cc1ccc(NC(=O)Nc2nnc(-c3ccncc3)s2)cc1Cl,1.58 µM (active)
3,N#Cc1ccc(NC(=O)Nc2nnc(-c3ccncc3)s2)cc1C(F)(F)F,5.62 µM (active)
